# Measurements: ChEMBL document CHEMBL2218924, “A broad activity screen in support of a chemogenomic map for kinase signalling research and drug discovery” (Biochem J, 2013)
# Tests used:
# [1] = target: T1, Serine/threonine-protein kinase TBK1 (Homo sapiens) (UniProt Q9UHD2); conditions: at 10 µM
# T1 sequence (whole entry): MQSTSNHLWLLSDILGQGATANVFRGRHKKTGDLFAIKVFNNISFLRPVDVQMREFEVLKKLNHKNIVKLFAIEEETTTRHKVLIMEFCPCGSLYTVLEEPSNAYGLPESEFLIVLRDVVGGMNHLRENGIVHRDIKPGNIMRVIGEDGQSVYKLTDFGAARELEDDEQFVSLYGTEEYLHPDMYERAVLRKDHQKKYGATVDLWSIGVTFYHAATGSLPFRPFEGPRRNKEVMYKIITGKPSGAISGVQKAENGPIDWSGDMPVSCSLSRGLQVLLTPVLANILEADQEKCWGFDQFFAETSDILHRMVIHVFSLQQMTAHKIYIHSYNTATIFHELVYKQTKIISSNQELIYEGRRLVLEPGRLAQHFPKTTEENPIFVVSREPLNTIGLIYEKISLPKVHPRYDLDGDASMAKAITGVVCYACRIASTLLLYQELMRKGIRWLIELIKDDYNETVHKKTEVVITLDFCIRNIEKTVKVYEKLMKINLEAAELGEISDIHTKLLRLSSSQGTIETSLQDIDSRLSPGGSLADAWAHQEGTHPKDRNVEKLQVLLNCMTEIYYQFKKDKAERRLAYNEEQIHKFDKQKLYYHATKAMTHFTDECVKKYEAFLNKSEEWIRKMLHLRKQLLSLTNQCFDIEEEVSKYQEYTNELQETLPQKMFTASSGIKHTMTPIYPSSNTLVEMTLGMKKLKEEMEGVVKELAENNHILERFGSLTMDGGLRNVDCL
# [2] = target: T2, TGF-beta receptor type-1 (Homo sapiens) (UniProt P36897); conditions: at 1 µM
# T2 sequence (whole entry): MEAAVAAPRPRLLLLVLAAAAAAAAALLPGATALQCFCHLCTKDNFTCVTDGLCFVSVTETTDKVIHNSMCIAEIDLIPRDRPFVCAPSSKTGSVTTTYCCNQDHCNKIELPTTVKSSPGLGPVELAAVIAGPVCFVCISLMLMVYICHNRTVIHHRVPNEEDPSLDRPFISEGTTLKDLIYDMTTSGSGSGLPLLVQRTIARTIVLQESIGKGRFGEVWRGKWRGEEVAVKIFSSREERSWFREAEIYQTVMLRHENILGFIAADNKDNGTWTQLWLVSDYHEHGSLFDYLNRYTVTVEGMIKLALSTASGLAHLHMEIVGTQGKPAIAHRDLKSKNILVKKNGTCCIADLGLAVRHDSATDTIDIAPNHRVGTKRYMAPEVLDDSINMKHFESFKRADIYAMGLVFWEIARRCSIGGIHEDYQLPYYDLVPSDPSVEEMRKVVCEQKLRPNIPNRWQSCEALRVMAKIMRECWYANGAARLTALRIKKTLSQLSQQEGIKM
# [3] = target: T2, TGF-beta receptor type-1 (Homo sapiens); conditions: at 10 µM
# [4] = target: T3, Inhibitor of nuclear factor kappa-B kinase subunit beta (Homo sapiens) (UniProt O14920); conditions: at 1 µM
# T3 sequence (whole entry): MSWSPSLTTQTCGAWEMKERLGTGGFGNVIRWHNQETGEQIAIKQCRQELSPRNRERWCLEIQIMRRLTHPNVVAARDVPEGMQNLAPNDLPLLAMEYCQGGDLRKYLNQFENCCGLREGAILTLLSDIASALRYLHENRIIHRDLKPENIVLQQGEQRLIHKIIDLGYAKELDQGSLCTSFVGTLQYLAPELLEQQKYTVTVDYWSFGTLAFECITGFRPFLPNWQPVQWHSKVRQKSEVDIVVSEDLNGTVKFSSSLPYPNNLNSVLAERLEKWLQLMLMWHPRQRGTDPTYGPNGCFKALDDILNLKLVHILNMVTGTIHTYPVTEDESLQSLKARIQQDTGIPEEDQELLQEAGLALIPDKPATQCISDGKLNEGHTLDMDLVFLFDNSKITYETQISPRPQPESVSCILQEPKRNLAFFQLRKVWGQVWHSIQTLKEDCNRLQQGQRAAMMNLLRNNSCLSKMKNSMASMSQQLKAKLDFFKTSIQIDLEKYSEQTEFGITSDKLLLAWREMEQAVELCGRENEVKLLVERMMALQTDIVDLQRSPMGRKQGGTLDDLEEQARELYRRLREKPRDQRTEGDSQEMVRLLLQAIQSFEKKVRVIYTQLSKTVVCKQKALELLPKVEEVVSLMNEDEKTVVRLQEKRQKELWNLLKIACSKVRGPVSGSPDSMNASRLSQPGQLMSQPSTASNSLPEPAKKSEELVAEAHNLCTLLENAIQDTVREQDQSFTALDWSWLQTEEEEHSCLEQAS
# [5] = target: T3, Inhibitor of nuclear factor kappa-B kinase subunit beta (Homo sapiens); conditions: at 10 µM
# [6] = target: Insulin receptor (Homo sapiens) (UniProt P06213); conditions: at 10 µM
# Insulin receptor (Homo sapiens), sequence (P06213 28-758 limits assumed): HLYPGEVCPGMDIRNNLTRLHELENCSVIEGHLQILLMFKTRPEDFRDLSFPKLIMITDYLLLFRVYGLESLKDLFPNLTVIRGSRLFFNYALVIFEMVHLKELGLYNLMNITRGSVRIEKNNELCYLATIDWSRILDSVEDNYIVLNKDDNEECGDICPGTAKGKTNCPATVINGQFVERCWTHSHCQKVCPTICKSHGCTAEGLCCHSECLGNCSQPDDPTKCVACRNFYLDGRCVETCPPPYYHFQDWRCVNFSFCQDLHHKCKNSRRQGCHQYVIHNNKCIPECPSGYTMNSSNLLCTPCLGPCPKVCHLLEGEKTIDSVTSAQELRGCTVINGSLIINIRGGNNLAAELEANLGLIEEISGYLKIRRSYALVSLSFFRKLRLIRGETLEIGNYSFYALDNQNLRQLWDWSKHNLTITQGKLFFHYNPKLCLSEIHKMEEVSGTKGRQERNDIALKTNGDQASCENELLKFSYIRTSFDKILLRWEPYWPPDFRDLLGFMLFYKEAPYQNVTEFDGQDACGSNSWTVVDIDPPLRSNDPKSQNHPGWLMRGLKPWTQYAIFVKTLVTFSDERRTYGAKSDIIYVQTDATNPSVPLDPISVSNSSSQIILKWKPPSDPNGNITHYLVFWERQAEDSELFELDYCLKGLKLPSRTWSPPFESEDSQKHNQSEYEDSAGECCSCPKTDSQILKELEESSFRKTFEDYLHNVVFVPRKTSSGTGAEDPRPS
# Insulin receptor (Homo sapiens), sequence (P06213 763-1382 limits assumed): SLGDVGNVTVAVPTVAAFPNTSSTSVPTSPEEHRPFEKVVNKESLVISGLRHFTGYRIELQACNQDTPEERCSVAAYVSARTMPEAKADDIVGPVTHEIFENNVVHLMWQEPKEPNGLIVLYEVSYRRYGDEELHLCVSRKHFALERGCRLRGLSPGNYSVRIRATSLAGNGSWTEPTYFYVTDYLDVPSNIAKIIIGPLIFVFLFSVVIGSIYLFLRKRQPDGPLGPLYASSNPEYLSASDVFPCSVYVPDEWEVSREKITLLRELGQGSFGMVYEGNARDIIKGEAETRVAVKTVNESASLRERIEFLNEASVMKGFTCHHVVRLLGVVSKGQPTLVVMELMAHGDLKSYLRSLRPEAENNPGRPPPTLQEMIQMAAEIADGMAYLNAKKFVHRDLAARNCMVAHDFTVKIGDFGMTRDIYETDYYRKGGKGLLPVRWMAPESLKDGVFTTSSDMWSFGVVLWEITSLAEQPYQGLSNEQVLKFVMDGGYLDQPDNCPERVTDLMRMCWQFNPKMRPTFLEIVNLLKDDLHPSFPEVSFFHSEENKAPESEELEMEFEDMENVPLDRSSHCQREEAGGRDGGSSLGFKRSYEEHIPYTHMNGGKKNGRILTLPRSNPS
# [7] = target: Insulin receptor (Homo sapiens) (UniProt P06213); conditions: at 1 µM
# [8] = target: Insulin receptor (Homo sapiens) (UniProt P06213); conditions: at 10 µM; remark: listed apart in the source
# [9] = target: Interleukin-1 receptor-associated kinase 1 (Homo sapiens) (UniProt P51617); conditions: at 1 µM
# Interleukin-1 receptor-associated kinase 1 (Homo sapiens), sequence (P51617 whole entry, looked up): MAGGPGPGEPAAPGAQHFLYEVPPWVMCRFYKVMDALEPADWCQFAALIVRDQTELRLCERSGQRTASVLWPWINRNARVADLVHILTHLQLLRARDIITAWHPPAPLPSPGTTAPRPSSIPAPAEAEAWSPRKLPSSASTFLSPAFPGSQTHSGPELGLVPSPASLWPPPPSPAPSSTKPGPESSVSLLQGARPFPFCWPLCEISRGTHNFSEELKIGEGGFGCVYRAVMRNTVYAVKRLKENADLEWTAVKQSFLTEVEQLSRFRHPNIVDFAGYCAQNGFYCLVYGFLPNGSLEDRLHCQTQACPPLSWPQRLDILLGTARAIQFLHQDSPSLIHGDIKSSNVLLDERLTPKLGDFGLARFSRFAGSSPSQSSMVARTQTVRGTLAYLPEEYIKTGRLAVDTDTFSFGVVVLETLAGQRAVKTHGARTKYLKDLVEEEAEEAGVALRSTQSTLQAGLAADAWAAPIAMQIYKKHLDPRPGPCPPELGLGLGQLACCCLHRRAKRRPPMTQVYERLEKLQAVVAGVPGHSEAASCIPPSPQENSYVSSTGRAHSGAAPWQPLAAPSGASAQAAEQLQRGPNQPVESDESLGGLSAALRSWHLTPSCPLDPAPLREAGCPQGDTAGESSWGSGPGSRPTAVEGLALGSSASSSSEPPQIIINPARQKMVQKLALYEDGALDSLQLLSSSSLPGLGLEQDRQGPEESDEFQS
# [10] = target: Interleukin-1 receptor-associated kinase 1 (Homo sapiens) (UniProt P51617); conditions: at 10 µM
# [11] = target: T4, Interleukin-1 receptor-associated kinase 4 (Homo sapiens) (UniProt Q9NWZ3); conditions: at 1 µM
# T4 sequence (whole entry): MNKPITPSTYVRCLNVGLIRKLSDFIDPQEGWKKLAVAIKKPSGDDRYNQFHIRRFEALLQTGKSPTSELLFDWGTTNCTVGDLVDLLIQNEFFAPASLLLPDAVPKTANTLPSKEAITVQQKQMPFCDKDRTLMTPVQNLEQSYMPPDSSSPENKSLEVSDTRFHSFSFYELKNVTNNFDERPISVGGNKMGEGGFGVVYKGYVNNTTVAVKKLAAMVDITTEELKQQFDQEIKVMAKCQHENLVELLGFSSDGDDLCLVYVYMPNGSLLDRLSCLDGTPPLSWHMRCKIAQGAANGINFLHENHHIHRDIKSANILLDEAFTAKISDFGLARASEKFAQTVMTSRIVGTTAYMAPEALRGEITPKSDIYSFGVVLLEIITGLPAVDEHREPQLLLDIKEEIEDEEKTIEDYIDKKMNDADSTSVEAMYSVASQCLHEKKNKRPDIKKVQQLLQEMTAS
# [12] = target: T4, Interleukin-1 receptor-associated kinase 4 (Homo sapiens); conditions: at 10 µM
# [13] = target: T5, Tyrosine-protein kinase ITK/TSK (Homo sapiens) (UniProt Q08881); conditions: at 1 µM
# T5 sequence (whole entry): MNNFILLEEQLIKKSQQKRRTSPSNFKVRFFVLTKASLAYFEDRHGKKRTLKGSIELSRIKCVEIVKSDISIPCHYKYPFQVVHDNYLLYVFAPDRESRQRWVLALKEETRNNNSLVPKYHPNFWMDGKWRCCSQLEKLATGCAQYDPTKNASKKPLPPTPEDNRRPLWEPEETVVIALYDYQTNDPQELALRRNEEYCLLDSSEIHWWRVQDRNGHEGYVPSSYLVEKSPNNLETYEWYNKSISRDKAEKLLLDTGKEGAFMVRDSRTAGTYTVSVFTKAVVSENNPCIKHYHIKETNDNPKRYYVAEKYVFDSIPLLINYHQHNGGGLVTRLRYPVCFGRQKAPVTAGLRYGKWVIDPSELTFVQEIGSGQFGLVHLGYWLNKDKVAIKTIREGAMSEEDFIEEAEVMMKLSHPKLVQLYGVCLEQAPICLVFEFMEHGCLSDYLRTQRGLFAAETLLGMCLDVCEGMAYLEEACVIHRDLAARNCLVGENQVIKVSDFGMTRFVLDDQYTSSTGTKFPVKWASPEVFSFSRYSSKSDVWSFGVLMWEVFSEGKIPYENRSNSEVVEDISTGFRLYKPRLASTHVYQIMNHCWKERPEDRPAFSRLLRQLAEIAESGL
# [14] = target: Insulin receptor (Homo sapiens) (UniProt P06213); conditions: at 1 µM; remark: listed apart in the source
# [15] = target: Insulin receptor-related protein (Homo sapiens) (UniProt P14616); conditions: at 1 µM
# Insulin receptor-related protein (Homo sapiens), sequence (P14616 27-742 limits assumed): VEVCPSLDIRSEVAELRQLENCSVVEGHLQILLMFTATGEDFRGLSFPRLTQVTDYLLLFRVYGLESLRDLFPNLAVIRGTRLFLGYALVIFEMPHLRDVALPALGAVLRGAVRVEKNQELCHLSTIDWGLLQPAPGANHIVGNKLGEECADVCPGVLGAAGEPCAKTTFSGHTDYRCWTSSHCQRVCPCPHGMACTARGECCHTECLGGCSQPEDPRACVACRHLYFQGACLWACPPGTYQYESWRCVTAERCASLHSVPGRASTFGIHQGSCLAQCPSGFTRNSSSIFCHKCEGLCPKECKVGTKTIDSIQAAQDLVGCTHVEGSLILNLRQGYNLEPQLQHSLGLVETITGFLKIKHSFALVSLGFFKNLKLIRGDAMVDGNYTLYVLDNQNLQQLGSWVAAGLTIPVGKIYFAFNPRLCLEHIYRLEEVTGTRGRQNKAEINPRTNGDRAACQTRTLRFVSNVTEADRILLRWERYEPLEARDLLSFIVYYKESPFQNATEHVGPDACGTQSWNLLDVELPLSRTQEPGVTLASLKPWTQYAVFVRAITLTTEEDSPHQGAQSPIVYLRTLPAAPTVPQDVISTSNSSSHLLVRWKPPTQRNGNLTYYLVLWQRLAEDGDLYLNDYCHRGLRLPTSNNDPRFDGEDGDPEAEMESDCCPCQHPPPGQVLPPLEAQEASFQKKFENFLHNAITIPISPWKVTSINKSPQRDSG
# Insulin receptor-related protein (Homo sapiens), sequence (P14616 747-1297 limits assumed): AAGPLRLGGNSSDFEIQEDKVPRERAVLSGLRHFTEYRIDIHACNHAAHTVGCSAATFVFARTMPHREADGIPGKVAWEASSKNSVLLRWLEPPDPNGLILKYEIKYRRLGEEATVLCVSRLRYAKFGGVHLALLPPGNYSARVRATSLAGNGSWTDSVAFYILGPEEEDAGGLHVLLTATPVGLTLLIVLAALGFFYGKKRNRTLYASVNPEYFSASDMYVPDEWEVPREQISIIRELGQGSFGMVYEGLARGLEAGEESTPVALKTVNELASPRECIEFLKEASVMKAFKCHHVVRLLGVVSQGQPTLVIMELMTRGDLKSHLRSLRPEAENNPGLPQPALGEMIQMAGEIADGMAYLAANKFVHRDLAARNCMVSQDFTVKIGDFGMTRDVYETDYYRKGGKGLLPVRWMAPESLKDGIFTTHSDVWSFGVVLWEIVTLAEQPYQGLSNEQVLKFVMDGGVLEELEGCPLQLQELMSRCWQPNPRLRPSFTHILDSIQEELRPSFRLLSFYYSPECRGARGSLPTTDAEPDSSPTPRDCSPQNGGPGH
# [16] = target: Insulin receptor-related protein (Homo sapiens) (UniProt P14616); conditions: at 10 µM
# [17] = target: Insulin-like growth factor 1 receptor (Homo sapiens) (UniProt P08069); conditions: at 1 µM
# Insulin-like growth factor 1 receptor (Homo sapiens), sequence (P08069 31-736 limits assumed): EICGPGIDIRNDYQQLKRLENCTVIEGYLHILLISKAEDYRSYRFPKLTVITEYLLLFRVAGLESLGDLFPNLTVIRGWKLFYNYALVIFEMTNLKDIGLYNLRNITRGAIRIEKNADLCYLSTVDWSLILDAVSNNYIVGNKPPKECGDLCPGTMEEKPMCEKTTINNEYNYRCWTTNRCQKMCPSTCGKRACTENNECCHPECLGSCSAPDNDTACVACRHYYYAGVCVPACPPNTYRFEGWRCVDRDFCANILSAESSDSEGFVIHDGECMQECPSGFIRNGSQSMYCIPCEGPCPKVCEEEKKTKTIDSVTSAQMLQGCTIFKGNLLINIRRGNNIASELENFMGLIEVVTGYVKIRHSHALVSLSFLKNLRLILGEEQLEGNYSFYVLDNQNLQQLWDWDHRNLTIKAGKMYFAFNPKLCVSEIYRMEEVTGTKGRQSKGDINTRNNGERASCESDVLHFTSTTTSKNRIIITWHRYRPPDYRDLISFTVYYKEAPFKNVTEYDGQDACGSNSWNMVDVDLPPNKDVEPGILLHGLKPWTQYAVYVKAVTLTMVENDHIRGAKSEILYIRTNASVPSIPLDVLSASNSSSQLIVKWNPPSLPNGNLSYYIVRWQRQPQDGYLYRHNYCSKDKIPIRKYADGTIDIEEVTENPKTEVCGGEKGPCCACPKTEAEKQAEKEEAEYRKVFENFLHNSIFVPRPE
# Insulin-like growth factor 1 receptor (Homo sapiens), sequence (P08069 741-1367 limits assumed): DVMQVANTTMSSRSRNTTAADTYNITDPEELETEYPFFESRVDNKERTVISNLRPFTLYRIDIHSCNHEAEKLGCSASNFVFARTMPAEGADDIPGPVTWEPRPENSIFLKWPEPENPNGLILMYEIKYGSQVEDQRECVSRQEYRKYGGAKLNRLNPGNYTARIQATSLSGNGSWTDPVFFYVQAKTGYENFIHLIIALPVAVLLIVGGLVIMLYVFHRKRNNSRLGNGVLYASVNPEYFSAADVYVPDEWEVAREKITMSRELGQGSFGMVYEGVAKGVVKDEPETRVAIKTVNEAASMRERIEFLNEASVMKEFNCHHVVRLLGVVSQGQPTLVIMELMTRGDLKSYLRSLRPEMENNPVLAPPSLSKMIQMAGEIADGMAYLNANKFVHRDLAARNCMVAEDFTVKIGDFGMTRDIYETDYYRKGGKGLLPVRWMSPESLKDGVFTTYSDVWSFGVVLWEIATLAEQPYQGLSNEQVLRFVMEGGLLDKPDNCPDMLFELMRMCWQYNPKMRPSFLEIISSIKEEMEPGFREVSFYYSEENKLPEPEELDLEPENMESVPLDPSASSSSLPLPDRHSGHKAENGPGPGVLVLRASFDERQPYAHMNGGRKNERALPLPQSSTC
# [18] = target: Insulin-like growth factor 1 receptor (Homo sapiens) (UniProt P08069); conditions: at 10 µM
# [19] = target: T6, Inhibitor of nuclear factor kappa-B kinase subunit alpha (Homo sapiens) (UniProt O15111); conditions: at 1 µM
# T6 sequence (whole entry): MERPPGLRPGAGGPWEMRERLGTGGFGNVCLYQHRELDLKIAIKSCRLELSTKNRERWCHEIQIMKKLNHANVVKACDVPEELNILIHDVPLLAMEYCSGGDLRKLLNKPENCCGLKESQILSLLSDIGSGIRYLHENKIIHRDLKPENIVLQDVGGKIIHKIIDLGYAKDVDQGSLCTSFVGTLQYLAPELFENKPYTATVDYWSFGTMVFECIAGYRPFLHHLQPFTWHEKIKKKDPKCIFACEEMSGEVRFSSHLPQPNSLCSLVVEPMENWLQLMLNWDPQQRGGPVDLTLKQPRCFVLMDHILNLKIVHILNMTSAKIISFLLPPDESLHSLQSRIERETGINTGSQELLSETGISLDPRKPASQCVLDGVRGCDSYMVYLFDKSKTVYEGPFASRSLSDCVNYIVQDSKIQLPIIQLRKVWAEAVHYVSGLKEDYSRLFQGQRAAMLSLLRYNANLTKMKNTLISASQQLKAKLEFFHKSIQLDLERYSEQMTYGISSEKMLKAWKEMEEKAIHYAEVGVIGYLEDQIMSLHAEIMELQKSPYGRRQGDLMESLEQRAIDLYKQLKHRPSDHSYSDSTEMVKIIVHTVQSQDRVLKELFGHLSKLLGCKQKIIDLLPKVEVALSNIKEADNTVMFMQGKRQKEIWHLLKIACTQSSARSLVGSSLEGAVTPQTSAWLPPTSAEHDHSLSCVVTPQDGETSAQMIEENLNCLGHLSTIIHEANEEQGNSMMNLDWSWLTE
# [20] = target: T6, Inhibitor of nuclear factor kappa-B kinase subunit alpha (Homo sapiens); conditions: at 10 µM
Structure (SMILES),residual activity [1] [%],residual activity [2] [%],residual activity [3] [%],residual activity [4] [%],residual activity [5] [%],residual activity [6] [%],residual activity [7] [%],residual activity [8] [%],residual activity [9] [%],residual activity [10] [%],residual activity [11] [%],residual activity [12] [%],residual activity [13] [%],residual activity [14] [%],residual activity [15] [%],residual activity [16] [%],residual activity [17] [%],residual activity [18] [%],residual activity [19] [%],residual activity [20] [%]
CC(=O)c1ccc(N2CCOCC2)cc1O,70,83,90,104,102,81,104,97,105,95,95,98,97,,,,,,,
N#CCCc1ccc2c(c1)-c1[nH]c3ccc([N+](=O)[O-])cc3c1CC(=O)N2,13,73,28,,,,,76,45,20,62,28,81,118,100,81,,,,
CO[C@@H]1[C@H](N(C)C(=O)c2ccccc2)C[C@H]2O[C@]1(C)n1c3ccccc3c3c4c(c5c6ccccc6n2c5c31)C(=O)NC4,1,85,,,84,,80,72,85,74,53,47,56,87,98,57,92,84,101,91
O=C1Nc2cc(Br)ccc2/C1=C1/Nc2ccccc2/C1=N\O,15,88,77,101,85,82,98,83,93,90,35,34,22,75,78,85,99,101,105,100
Nc1cccc(-c2cc3c(Oc4cccc(O)c4)ncnc3[nH]2)c1,19,101,56,,91,46,103,78,69,20,79,69,68,,98,58,105,85,88,78
CC#CC(=O)Nc1cc2c(Nc3ccc(F)c(Cl)c3)ncnc2cn1,72,74,89,96,96,85,103,98,94,73,103,98,100,101,127,86,98,93,97,95
